Bioassay records (PubChem BioAssay)
A selection: hits, their analogues and other compounds. The true share with any hit is near 3.4%.
miR122 inh – miR-122 inhibition in Huh7 cells | Huh7 miR-122 Renilla luciferase sensor, 48 h; neutral wells = 0, positive control = 100 | activation (reporter increase), % at 12.5 µM | 340,000 compounds, 0.3% hits | AID 602342;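 active = mean replicate activation score at least 90 and every replicate individually at or above 90; inconclusive = only one of the two criteria met; inactive = neither criterion met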;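 also: higher luciferase means less miR-122 activity so hits act as miR-122 inhibitors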
esBAF inh – blocks esBAF chromatin remodeling in mouse ES cells; 350,000 compounds, 2% hits; AID 602393; Bmi1-luciferase knock-in reporter, 24 h; 100% = twice the neutral-well signal; reporter increase, % at 12.5 µM; in the data active = activation above about 40%; inconclusive = no clear call, values can overlap the other calls;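 also: 0% = median of the plate's neutral control wells and 100% = double that signal; a rise in the Bmi1 reporter signal indicates esBAF inhibition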
MITF TRPM1 HTS – MITF TRPM1 promoter activation in melanoma cells; SK-MEL-5 TRPM1-promoter luciferase, 24 h; % of positive control, neutral wells = 0; activation, % at 12.5 µM; 300,000 compounds, 0.75% hits;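 active = mean activation of at least 80% with every replicate also reaching 80%; inconclusive = mean reaches 80% but some replicate falls short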;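 also: 0% = neutral control wells and 100% = parthenolide positive control wells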
Wnt bcat act – activators of Wnt/beta-catenin signaling; Wnt/beta-catenin reporter cell assay, activator, plate reader; activation, % at 9.35 µM; 300,000 compounds, 1.2% hits; in the data active = activation above about 30%, passing the limit was not always enough; inconclusive = no clear call, values can overlap the other calls;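 also: 0% = neutral control wells and 100% = positive control wells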
HIV Env fusion – HIV envelope-mediated fusion inhibition | AID 651610 | HeLa-JRFL Env/CEM21 cell fusion, luciferase | 360,000 compounds, 1.1% hits | inhibition, % at 12.3 µM;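 active = mean replicate inhibition score of at least 50 and every replicate individually at or above 50; inconclusive = only one of the two criteria met; inactive = mean below 50 and not all replicates reaching 50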;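 also: 0% = plate neutral controls and 100% = maraviroc near 300 nM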
* marks the source's active call; other numbers are inactive results; [ ] = another dose, or the depositor's remark.

Screening O=C(CC(C(=O)O)c1ccccc1)c1cccs1 (stereo unspecified) returned Wnt bcat act 0 and HIV Env fusion -5.
COc1nc(Nc2nc3ccccc3c(=O)[nH]2)nc2ccc(C)cc12 was read as miR122 inh 10, MITF TRPM1 HTS -30, Wnt bcat act -18 and HIV Env fusion 103*.
Screening C[C@@]12C(=O)N(CCc3c[nH]c4ccccc34)CC(=O)N1[C@H]1c3ccccc3OC[C@@H]1[C@@H]2c1ccccc1 returned miR122 inh -4, esBAF inh 4, MITF TRPM1 HTS -11, Wnt bcat act -2 and HIV Env fusion 82*.
`Cc1cccc(OCC(=O)N/N=C/c2cccn2C)c1` gave miR122 inh -3, esBAF inh 0, MITF TRPM1 HTS 4, Wnt bcat act 2 and HIV Env fusion 62*.
O=c1c2ccccc2cnn1-c1nc2ccccc2[nH]1 was read as MITF TRPM1 HTS -93, Wnt bcat act -33 and HIV Env fusion 63*.
For CN(C)c1ccc(/C=C2\c3ccccc3C(=O)N2c2ccccc2)cn1 the results were miR122 inh -8, esBAF inh 34, Wnt bcat act 2 and HIV Env fusion -6.
Screening COc1ccccc1-c1ccc2c(c1)O[C@H](CN(C)S(=O)(=O)c1ccccc1)[C@H](C)CN([C@H](C)CO)S2(=O)=O returned miR122 inh 18[16.7 µM], esBAF inh 5 and HIV Env fusion 56*[16.7 µM].
COc1ccc(CN(C)C[C@H]2OCc3cn(nn3)CCCC(=O)N([C@@H](C)CO)C[C@H]2C)cc1 was read as miR122 inh -5[16.7 µM] and esBAF inh 3.
Screening CCC(=O)Nc1ccc2c(c1)C(=O)N(C)C[C@H](OC)[C@H](C)CN(Cc1ccncc1)[C@H](C)CO2 returned esBAF inh 0 and HIV Env fusion -29[16.7 µM].
COc1ccccc1NC(=O)N(C)C[C@@H]1Oc2ncc(C#CCC(C)C)cc2C(=O)N([C@@H](C)CO)C[C@H]1C was read as miR122 inh -6[16.7 µM], esBAF inh -3 and HIV Env fusion 15[16.7 µM].
For CCOC(=O)c1cc2c(s1)-c1ccccc1CC2 the results were miR122 inh 10, esBAF inh 57*, MITF TRPM1 HTS 32 and Wnt bcat act 0.
`Cn1ncc([N+](=O)[O-])c1C(=O)Nc1ccc(Cl)cc1` gave miR122 inh 6, esBAF inh 5, MITF TRPM1 HTS -2, Wnt bcat act -1 and HIV Env fusion 1.
Screening COc1cccc(C(=O)Nc2cccc3ccccc23)c1OC returned miR122 inh 26, esBAF inh 17, Wnt bcat act 2 and HIV Env fusion -3.
For CCc1ccc(C(=O)COC(=O)c2cccc(N3C(=O)c4c(C)nc5ccccc5c4C3=O)c2)cc1 the results were miR122 inh -5, esBAF inh -21, MITF TRPM1 HTS -9, Wnt bcat act 48* and HIV Env fusion -43.
Screening COc1ccc(C(=O)O)cc1S(=O)(=O)Nc1cc(C(F)(F)F)ccc1N1CCCCC1 returned miR122 inh -4, esBAF inh -5, Wnt bcat act -1 and HIV Env fusion -7.
For CCCOc1ccc(-c2cc(C(=O)NCC3CCCO3)c3ccccc3n2)cc1 (stereo unspecified) the results were esBAF inh 23*, MITF TRPM1 HTS 22, Wnt bcat act 5 and HIV Env fusion -5.
`C(=C\c1cc(/C=C/c2ccccc2)ncn1)/c1ccccc1` gave esBAF inh 55*, MITF TRPM1 HTS 19, Wnt bcat act 37* and HIV Env fusion -38.
`Cc1noc(C)c1S(=O)(=O)Nc1cccc2c1O[C@@H](CN(C)Cc1ccc(C(F)(F)F)cc1)[C@@H](C)CN([C@H](C)CO)C2=O` gave miR122 inh 5[16.7 µM], esBAF inh -4 and HIV Env fusion 17[16.7 µM].
`Cc1cccc(-c2nc3ccccc3c(=O)n2N)c1` gave miR122 inh 3, esBAF inh -1, MITF TRPM1 HTS -2, Wnt bcat act 0 and HIV Env fusion -12.
For CN(N=Nc1nc[nH]c1C(N)=O)C1CCCCC1 the results were miR122 inh 5, esBAF inh 9 and HIV Env fusion 56*.
CC(C)(C)c1csc(NC(=O)c2ccc(Cl)s2)n1 was read as miR122 inh -11, esBAF inh 94* and MITF TRPM1 HTS 38.
Screening COc1cc(N=Nc2ccc(C(=O)N(C)C)cc2)c(C)cc1N returned miR122 inh -4, esBAF inh 58*, MITF TRPM1 HTS 2, Wnt bcat act -3 and HIV Env fusion -21.
`Cc1ccc(NC(=S)NC(=O)c2ccccc2)cc1NC(=S)NC(=O)c1ccccc1` gave esBAF inh 28, MITF TRPM1 HTS -16, Wnt bcat act 9 and HIV Env fusion -12.
Screening O=C(Nc1ccc(-c2cn3c(n2)SCC3)cc1)c1ccc2c(c1)OCO2 returned miR122 inh -5, esBAF inh 34, MITF TRPM1 HTS 18, Wnt bcat act 5 and HIV Env fusion -11.
Screening C[C@@H]1CN([C@H](C)CO)C(=O)c2cc(NS(=O)(=O)c3cn(C)cn3)ccc2O[C@@H](C)CCCCO[C@@H]1CN(C)S(=O)(=O)c1ccc(F)cc1 returned miR122 inh 12[16.7 µM], esBAF inh -1 and HIV Env fusion -4[16.7 µM].
`CN(C)c1ccc(P(=O)(OCc2ccccc2)C(O)c2ccc(Br)cc2)cc1` (stereo unspecified) gave esBAF inh -4, MITF TRPM1 HTS -2, Wnt bcat act 0 and HIV Env fusion 6.
O=C(NCC1COc2ccccc2O1)c1ccc(Br)s1 (stereo unspecified) was read as esBAF inh 42*, MITF TRPM1 HTS 77, Wnt bcat act 7 and HIV Env fusion -29.
C[C@@H]1CCCCO[C@@H](CN(C)CC2CCCCC2)[C@H](C)CN([C@@H](C)CO)C(=O)c2cc(NC(=O)Nc3ccccc3)ccc2O1 was read as miR122 inh 6[16.7 µM], esBAF inh 5 and HIV Env fusion -3[16.7 µM].
CC(=O)c1ccc(OCc2cc(C(=O)NCCn3nc(C)cc3C)no2)cc1 was read as esBAF inh 44*, MITF TRPM1 HTS 39, Wnt bcat act -1 and HIV Env fusion 2.
Screening COc1ccc2nc(Nc3ccc4c(c3)OCO4)sc2c1 returned miR122 inh 5, esBAF inh 38, MITF TRPM1 HTS 79, Wnt bcat act -5 and HIV Env fusion -76.
O=C(Nc1ccc(F)cc1)Nc1ccc(Cl)cn1 was read as miR122 inh 16, esBAF inh 35, MITF TRPM1 HTS inconclusive and HIV Env fusion -40.
c1nc(CCO[C@H]2CCCCO2)cc2cc3c(cc12)OCO3 was read as esBAF inh -50, MITF TRPM1 HTS 2, Wnt bcat act 1 and HIV Env fusion 14.
Screening CCCCCCCCN1C(=O)[C@H](CC(=O)NCCCC)C[C@@]2(C(=O)OCC)CCCC=C12 returned Wnt bcat act -1 and HIV Env fusion 97*.
COc1ccc(NC(=O)N(C)C[C@H]2OCCCC[C@@H](C)Oc3ccc(NC(=O)Cc4ccccc4)cc3C(=O)N([C@@H](C)CO)C[C@@H]2C)cc1 was read as miR122 inh 13[16.7 µM], esBAF inh 1 and HIV Env fusion -165[16.7 µM].
